# Reference: the supplement of paper PMC6555819
# How the values were obtained:
# Experiment in all cases: PBM binding z-score (relative to random genomic background probes); higher = stronger binding; sequences stand for … in GC…GCGATTGACAGCGTAGAATGAAGG
# [1] = test system: FXR:RXRa (NR concentration 270 nM, RXRa partner concentration 90 nM)
# In short: (§1)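 Binding z-scores take random background probes as their reference. They come from custom Agilent 4×180K protein-binding microarrays incubated 1 h with ligand-free nuclear receptor dimers, with antibodies against each partner (one per run) detecting binding. Scanned fluorescence was regression-normalized.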
# [2] = test system: LXRa:RXRa (NR concentration 270 nM, RXRa partner concentration 90 nM)
# In short: as §1
# [3] = test system: LXRa homodimer (NR concentration 270 nM)
# In short: as §1
# [4] = test system: LXRb:RXRa (NR concentration 270 nM, RXRa partner concentration 90 nM)
# In short: as §1
# [5] = test system: LXRb homodimer (NR concentration 270 nM)
# In short: as §1
# [6] = test system: PPARa:RXRa (NR concentration 270 nM, RXRa partner concentration 90 nM)
# In short: as §1
# [7] = test system: PPARg:RXRa (NR concentration 180 nM, RXRa partner concentration 90 nM)
# In short: as §1
# [8] = test system: PPARg:RXRa 270nM:90nM, anti-RXR (NR concentration 270 nM, RXRa partner concentration 90 nM)
# In short: as §1
# [9] = test system: PPARg:RXRa 30nM:10nM, anti-RXR (NR concentration 30 nM, RXRa partner concentration 10 nM)
# In short: as §1
# [10] = test system: PPARg:RXRa 90nM:30nM, anti-RXR (NR concentration 90 nM, RXRa partner concentration 30 nM)
# In short: as §1
# [11] = test system: PPARg:RXRa DBDmut IVT, anti-RXR (DBD mutation: RXRa K156A/R161A, NR concentration 270 nM, RXRa partner concentration 90 nM)
# In short: as §1
# [12] = test system: PPARg:RXRa IVT, anti-PPARg (NR concentration 270 nM, RXRa partner concentration 90 nM)
# In short: as §1
# [13] = test system: PPARg DBDmut:RXRa IVT, anti-PPARg (DBD mutation: PPARg1 K132A/R137A, NR concentration 270 nM, RXRa partner concentration 90 nM)
# In short: as §1
# [14] = test system: PPARg DBDmut IVT, anti-PPARg (DBD mutation: PPARg1 K132A/R137A, NR concentration 270 nM)
# In short: as §1
# [15] = test system: PPARg homodimer (NR concentration 180 nM)
# In short: as §1
# [16] = test system: PXR:RXRa (NR concentration 270 nM, RXRa partner concentration 90 nM)
# In short: as §1
# [17] = test system: PXR homodimer (NR concentration 270 nM)
# In short: as §1
# [18] = test system: RARa:RXR (NR concentration 270 nM, RXRa partner concentration 90 nM)
# In short: as §1
# [19] = test system: RARa homodimer (NR concentration 270 nM)
# In short: as §1
# [20] = test system: RARb:RXRa (NR concentration 270 nM, RXRa partner concentration 90 nM)
# In short: as §1
Sequence,PBM binding z-score [1],PBM binding z-score [2],PBM binding z-score [3],PBM binding z-score [4],PBM binding z-score [5],PBM binding z-score [6],PBM binding z-score [7],PBM binding z-score [8],PBM binding z-score [9],PBM binding z-score [10],PBM binding z-score [11],PBM binding z-score [12],PBM binding z-score [13],PBM binding z-score [14],PBM binding z-score [15],PBM binding z-score [16],PBM binding z-score [17],PBM binding z-score [18],PBM binding z-score [19],PBM binding z-score [20]
CCTGACGGGTCACTGACAGGTTATAGCATTTGGA,4.19,3.46,0.214,2.64,-0.319,4.19,2.56,2.71,0.481,1.8,1.12,1.82,0.147,-0.292,3.03,3.08,-0.179,4.01,0.536,3.69
CCTACTGGGCCTTTCAGAGGTCATTGATCATATG,2.73,4.97,8.02,3.71,0.477,3.35,0.785,2.22,0.333,1.2,2.39,2.44,-0.307,0.081,2.46,4.68,2.5,4.52,1.01,2.8
AGTCAAAGTTCAGGACCAGGTAACGTAAAGCACG,4.33,3.63,1.19,1.72,0.134,3.32,4.94,4.9,2.16,4.19,-0.279,1.91,0.221,0.246,1.9,2.47,1.19,2.67,0.885,4.37
ACTAGTTGGTCAGCAGAGGTCACACACAATTCGG,4.13,4.71,4.06,4.34,1.39,4.7,3.33,3.79,1.16,3.11,1.92,3.43,1.09,0.493,3.51,5.73,1.6,5.96,2.56,4.17
TCTTGTAGATCAACACGAGGTTAAGAAAGATCGA,0.233,1.58,0.248,1.01,-0.293,1.55,0.0854,1.33,2.58,1.94,1.48,1.07,0.862,1,0.489,1.05,0.0696,1.27,0.374,0.536
AGAATTAGGTTAAGATCAGGGAAACAGAATACAT,0.832,0.821,0.412,0.748,0.359,2.94,3.33,2.93,1.28,2.24,6.07,5.8,2.12,1.83,1.72,0.514,0.846,0.922,1.26,1.03
TCATATAGGTAAAGGTGAATGTCGAACGATATGA,0.972,1.33,-0.151,1.19,-0.0794,2.99,4.24,4.23,4.36,4.59,3.9,4.33,0.991,1.7,1.02,0.695,0.181,1.46,0.501,1.87
TGAATGAGGTTAAAGATCAGCGAACGTGGCGTCG,2.99,2.46,-0.568,1.62,0.0932,4.55,5.87,6.26,5.47,6.67,2.09,3.38,1.34,0.131,0.5,1.89,-0.0611,2.82,-0.162,1.88
CGAACTAGGTCAGAACAGGATAGTGAAGGATGAT,1.16,0.877,-0.252,0.463,-0.465,3.33,5.21,4.24,1.75,3.34,7.17,7.33,2.09,2.21,1.07,0.283,0.0335,1.12,0.743,2.97
CCGAGTAGGTTATGGGGCATTCAGGCAACGGTGA,0.255,0.351,-0.0528,0.508,-0.322,2.11,3.48,4.31,2.03,3.91,3.19,3.21,-0.378,0.039,0.874,-0.0382,0.0489,0.571,0.139,0.99
CCGAGTAGGTTATGGGGCCTTCAGGCAACGGTGA,0.0359,0.107,-0.191,0.353,-0.362,1.33,1.43,2.56,0.26,1.58,3.11,2.85,-0.856,-1.59,0.629,-0.268,-0.427,0.0801,0.0148,0.668
GATGCTAGGTCAACTGATGGTCAGCTAAAGCTCG,3.82,3.15,0.377,2.11,0.0631,3.62,2.79,2.97,0.474,1.77,3.82,3.75,-0.0408,-0.329,1.48,1.45,-0.415,2.58,-0.157,4.11
ATCTCTAGTTAACCAAGTTCAGTGAATGCCGAAC,0.219,1.08,1.32,0.741,0.807,0.492,-0.088,0.244,0.153,0.13,-0.131,0.461,0.59,1.22,1,2.1,3,0.723,1.21,0.932
TATACAGGGTCAAAGCCCAGAGTACGAATGTCGA,7.38,5.88,2.47,4.7,2.15,5.93,6.29,5.96,2.69,4.51,2.27,4.44,3.06,1.86,2.91,3.69,0.241,4.55,0.678,4.28
